A number with no mark means an inactive call. Results filed as inconclusive are left out. A call without a number means that no potency is given here. Active and inactive are the calls of the source. Unless noted, the call rests on the fitted dose curve; in most records, active means well fitted curve in the direction sought with a large enough effect; inconclusive means small, poorly fitted or top-dose-only effect, or another doubt; inactive means no such curve, though single readings can be large; an effect the other way counts as inactive or inconclusive.
Key:
[1] = biological target: Alpha-galactosidase (Coffea arabica) (UniProt Q42656); assay: Counterscreen for Glucocerebrosidase Inhibitors: qHTS Assay for Coffee Bean alpha-Galactosidase at pH 4.5 (AID 957); conditions: purified coffee bean alpha-galactosidase, fluorogenic substrate; series mostly up to 76.9 µM
Sequence of Alpha-galactosidase (Coffea arabica) (Q42656 whole entry, looked up): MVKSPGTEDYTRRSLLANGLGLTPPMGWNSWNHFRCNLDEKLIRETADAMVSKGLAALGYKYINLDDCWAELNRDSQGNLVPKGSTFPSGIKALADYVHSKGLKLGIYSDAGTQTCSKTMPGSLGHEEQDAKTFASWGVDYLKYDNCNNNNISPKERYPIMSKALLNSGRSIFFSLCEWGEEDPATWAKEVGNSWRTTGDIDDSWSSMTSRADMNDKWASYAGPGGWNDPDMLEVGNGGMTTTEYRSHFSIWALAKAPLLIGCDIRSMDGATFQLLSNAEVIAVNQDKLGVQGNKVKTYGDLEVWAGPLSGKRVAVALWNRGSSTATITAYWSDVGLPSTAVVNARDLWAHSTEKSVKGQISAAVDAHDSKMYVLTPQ
Procedure, shortened: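 Coffee bean enzyme (2 nM) with 80 uM 4-methylumbelliferyl alpha-D-galactopyranoside in 50 mM citric acid, 0.005% Tween-20, pH 4.5, 20 min at room temperature; compounds 0.7 nM–77 uM. Stopped at pH 10, fluorescence 365/440 nm; AC50 from Hill fits.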

[2] = biological target: Alpha-galactosidase (Coffea arabica) (UniProt Q42656); assay: Counterscreen for Glucocerebrosidase Inhibitors: qHTS Assay for Coffee Bean alpha-Galactosidase at pH 5.9 (AID 998); conditions: coffee bean alpha-galactosidase enzyme assay; series mostly up to 76.9 µM
Procedure, shortened: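 Green coffee bean enzyme (2 nM) with 4-methylumbelliferyl alpha-D-galactopyranoside (80 uM) in 50 mM citric acid, 0.005% Tween-20, pH 5.9, 20 min at room temperature; compounds 0.7 nM–77 uM. Stopped at pH 10, fluorescence Ex365/Em440; Hill-fit AC50.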

[3] = Validation screen for inhibitors of Lassa infection (AID 463096; calls by dose curve; further: potency means the concentration at half of the fitted maximal effect); conditions: Lassa virus infection, cell-based; series mostly up to 46.1 µM
[4] = Inducers of the Endoplasmic Reticulum Stress Response (ERSR) in human glioma: Validation (AID 504836); conditions: human glioma cells, ER stress response reporter; series mostly up to 38.3 µM
Procedure, shortened: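 Stably transfected U87-MG glioma cells carrying a GRP78-based luciferase sensor; 16 h compound incubation. Luminescence end-point read 10 min after Bright-Glo addition at room temperature.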

[5] = qHTS for Inhibitors of the Functional Ribonucleoprotein Complex (vRNP) of Lassa (LASV) Arenavirus: LASV Primary Screen - GLuc reporter signal (AID 1347082; calls by dose curve; tested in HEK293 reporter line; further: nearly all actives have a fitted effect of over 60% in size); conditions: LASV minigenome vRNP, Gaussia luciferase reporter; series mostly up to 57.5 µM
[6] = qHTS for Inhibitors of the Functional Ribonucleoprotein Complex (vRNP) of Lassa (LASV) Arenavirus: Viability assay - alamar blue signal for LASV Primary Screen (AID 1347083; calls by dose curve; tested in HEK293 reporter line; further: nearly all actives have a fitted effect of over 80% in size); conditions: cell viability, alamar blue fluorescence (LASV minigenome counter-screen); series mostly up to 57.5 µM
[7] = qHTS for Inhibitors of the Functional Ribonucleoprotein Complex (vRNP) of Lymphocytic Choriomeningitis Arenaviruses (LCMV): Viability assay - alamar blue signal for LCMV Primary Screen (AID 1347085; calls by dose curve; tested in HEK293 reporter line; further: nearly all actives have a fitted effect of over 80% in size); conditions: alamar blue viability counter-screen, LCMV vRNP screen cells; series mostly up to 57.5 µM
[8] = biological target: Nucleoprotein (Lymphocytic choriomeningitis virus (strain Armstrong)) (UniProt P09992); assay: qHTS for Inhibitors of the Functional Ribonucleoprotein Complex (vRNP) of Lymphocytic Choriomeningitis Arenaviruses (LCMV): LCMV Primary Screen - GLuc reporter signal (AID 1347086; calls by dose curve; further: nearly all actives have a fitted effect of over 70% in size); conditions: LCMV minigenome vRNP cell assay, Gaussia luciferase reporter; series mostly up to 57.5 µM
Sequence of Nucleoprotein (Lymphocytic choriomeningitis virus (strain Armstrong)) (P09992 whole entry, looked up): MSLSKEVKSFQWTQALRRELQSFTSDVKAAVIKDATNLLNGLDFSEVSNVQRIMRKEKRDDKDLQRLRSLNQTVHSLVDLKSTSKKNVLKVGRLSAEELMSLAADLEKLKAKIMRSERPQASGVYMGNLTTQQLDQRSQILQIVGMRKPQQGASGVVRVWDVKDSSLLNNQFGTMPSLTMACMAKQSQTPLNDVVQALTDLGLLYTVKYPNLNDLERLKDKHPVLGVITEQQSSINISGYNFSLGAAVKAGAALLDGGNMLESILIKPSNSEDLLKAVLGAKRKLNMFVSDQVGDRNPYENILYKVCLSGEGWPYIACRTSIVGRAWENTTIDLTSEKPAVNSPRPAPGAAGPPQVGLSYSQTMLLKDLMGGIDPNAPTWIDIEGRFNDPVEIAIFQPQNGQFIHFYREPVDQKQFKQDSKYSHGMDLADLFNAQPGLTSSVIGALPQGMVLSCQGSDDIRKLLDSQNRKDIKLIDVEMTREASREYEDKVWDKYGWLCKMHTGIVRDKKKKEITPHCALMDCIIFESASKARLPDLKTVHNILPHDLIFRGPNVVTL

Structure (SMILES)	outcome [1]	outcome [2]	Potency [3]	outcome [4]	Potency [5]	Potency [6]	Potency [7]	Potency [8]
CN1CCN(c2nc3cc(C(F)(F)F)ccc3n3cccc23)CC1	inactive	inactive	inactive	inactive	inactive	inactive	inactive	inactive
CCn1c(=O)[nH]c2cc(Cl)c(Cl)cc21	inactive	inactive	inactive	inactive	inactive	inactive	inactive	inactive
NC(N)=NC(N)=Nc1cccc(Cl)c1	inactive	inactive	inactive	inactive	inactive	inactive	inactive	inactive
Cc1ccc2c(c1)C(N1CCN(C)CC1)=Nc1cccnc1N2	inactive		inactive	inactive	inactive	inactive	inactive	inactive
O=c1onc2n1-c1cc(Br)ccc1OC2	inactive	inactive	inactive	inactive	inactive	inactive	inactive	inactive
O=c1ccc2c(OCCCCc3ccccc3)c3ccoc3cc2o1	inactive	inactive	inactive	inactive	inactive	inactive	inactive	inactive
Cc1nc2c(OCc3ccccc3)cccn2c1CC#N	inactive	inactive	inactive	inactive	inactive	inactive	inactive	inactive
CCCn1c(=O)c2[nH]c(C3CCCC3)nc2n(CCC)c1=O	inactive	inactive	inactive	inactive	inactive	inactive	inactive	inactive
CN(C)C(N)=NCCC[C@H](N)C(=O)O	inactive	inactive	inactive	inactive	inactive	inactive	inactive	inactive
COc1ccccc1N1CCN(CCCCNC(=O)c2ccc3ccccc3c2)CC1	inactive	inactive	11.2 µM (active)	inactive	inactive	inactive	inactive	inactive
CC[N+](CC)(CC)CC(=O)Nc1c(C)cccc1C	inactive	inactive	inactive	inactive	inactive	inactive	inactive	inactive
Cn1c(=O)c2[nH]c(-c3ccc(S(=O)(=O)O)cc3)nc2n(C)c1=O	inactive	inactive	inactive	inactive	inactive	inactive	inactive	inactive
O=c1[nH]c2cc(Cl)ccc2c(O)c1-c1ccc(Oc2ccccc2)cc1	inactive	inactive	inactive	inactive	inactive	inactive	inactive	inactive
Cc1nc(N=Nc2ccc(S(=O)(=O)O)cc2S(=O)(=O)O)c(COP(=O)(O)O)c(C=O)c1O	inactive	inactive	inactive	inactive	inactive	inactive	inactive	inactive
Nc1ccc(N2C(=O)c3ccccc3C2=O)c(Cl)c1	inactive	inactive	inactive	inactive	inactive	inactive	inactive	inactive
O=C(O)c1cc([N+](=O)[O-])ccc1NCCCc1ccccc1	inactive	inactive	inactive	inactive	inactive	inactive	inactive	inactive
O=C1CCC(c2ccc(-n3ccnc3)cc2)=NN1	inactive	inactive	inactive	inactive	inactive	inactive	inactive	inactive
C[N+](C)(CCCCCC[N+](C)(C)CCCN1C(=O)c2cccc3cccc(c23)C1=O)CCCN1C(=O)c2cccc3cccc(c23)C1=O	inactive	inactive	inactive	inactive	inactive	inactive	inactive	inactive
COc1ccc(C(=O)NCc2cccnc2)cc1C(=O)NCc1cccnc1	inactive		inactive	inactive	inactive	inactive	inactive	inactive
COc1cc2c(CCNC(C)=O)c[nH]c2cc1Cl	inactive	inactive	inactive	inactive	inactive	inactive	inactive	inactive
[Li+]	inactive	inactive	inactive	inactive	inactive	inactive	inactive	inactive
COc1cc2c(CCNC(C)=O)c[nH]c2cc1O	inactive	inactive	inactive	inactive	inactive	inactive	inactive	inactive
NOCC(=O)O	inactive	inactive	inactive	inactive	inactive	inactive	inactive	inactive
N#C/C(=C\c1c[nH]c2ccccc12)C(=O)c1ccc(O)c(O)c1	inactive	inactive	inactive	inactive	inactive	inactive	inactive	inactive
CCSC(=N)N	inactive	inactive	inactive	inactive	inactive	inactive	inactive	inactive
CCCCCCCC/C=C\CCCCCCCC(=O)NCCO	inactive	inactive	inactive	inactive	inactive	inactive	inactive	inactive
